The text below walks through data of PubChem BioAssay (Tox21).

A short description of test [1]: qHTS RealTime-Glo MT Cell Viability Assay in HepG2 cells - 8 hour (AID 1224873). Note: nearly all actives have a fitted effect of over 55% in size. Note: potency is the fitted concentration of half-maximal effect. The procedure, abridged:
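HepG2 cells mixed with RealTime-Glo MT reagents (NanoLuc plus cell-permeant prosubstrate) were seeded at 600 cells/well, incubated 5 h at 37 C/5% CO2, then pinned with compounds in DMSO; nonlytic luminescence tracked viability during 40 h treatment.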

Test [2] can be described thus: qHTS RealTime-Glo MT Cell Viability Assay in HEK293 cells - 40 hour (AID 1224874). Note: nearly all actives have a fitted effect of over 50% in size. Note: potency is the fitted concentration of half-maximal effect. Conditions: RealTime-Glo luminescence; max response: stronger effect = lower value. The procedure, abridged:
(§1)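 600 cells/well were plated with the nonlytic NanoLuc/prosubstrate reagent, pre-incubated 5 h, then given 23 nL of compound in DMSO. Incubation at 37 C for 40 h, with luminescence from viable-cell-reduced substrate read repeatedly from 0 h.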

Test [3] is described as follows: A CellTox Green Cytotoxicity Assay to monitor cytotoxicity in HEK293 cells - 24 hour (AID 1224875). For activity change: series mostly up to about 77 µM. Note: nearly all actives have a fitted effect of over 45% in size. Note: potency is the fitted concentration of half-maximal effect. The procedure, abridged:
(§2)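 HEK293 cells, 600/well, were preincubated 5 hours and then exposed to compounds at 37 C for up to 40 hours. A cell-impermeant cyanine dye staining dead-cell DNA was read by fluorescence at 0, 8, 16, 24, 32 and 40 h time points.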

Test [4] in a line: A CellTox Green Cytotoxicity Assay to monitor cytotoxicity in HepG2 cells - 16 hour (AID 1224876). Note: nearly all actives have a fitted effect of over 45% in size. Note: potency is the fitted concentration of half-maximal effect. The procedure, abridged: (§3)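 HepG2 cells, 600/well, preincubated 5 h with CellTox Green dye, then exposed to Tox21 compounds in DMSO at 37 C for up to 40 h. Dead-cell DNA fluorescence read at the indicated time point.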
Test [5] in a line: qHTS RealTime-Glo MT Cell Viability Assay in HepG2 cells - 32 hour (AID 1224877). Note: nearly all actives have a fitted effect of over 55% in size. Note: potency is the fitted concentration of half-maximal effect. The procedure, abridged: (§4)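 Cells + NanoLuc/prosubstrate dispensed (600 cells/well) → 5 h at 37 C/5% CO2 → compounds in DMSO transferred → 40 h incubation at 37 C, luminescence read at 0, 8, 16, 24, 32, 40 h.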
Test [6] can be described thus: A CellTox Green Cytotoxicity Assay to monitor cytotoxicity in HepG2 cells - 24 hour (AID 1224878). Note: nearly all actives have a fitted effect of over 45% in size. Note: potency is the fitted concentration of half-maximal effect. The procedure, abridged:
as §3

The nature of test [7]: A CellTox Green Cytotoxicity Assay to monitor cytotoxicity in HepG2 cells - 40 hour (AID 1224879). Note: nearly all actives have a fitted effect of over 40% in size. Note: potency is the fitted concentration of half-maximal effect. In short, it runs like this:
as §3

A short description of test [8]: qHTS RealTime-Glo MT Cell Viability Assay in HEK293 cells - 0 hour (AID 1224880). Note: top concentration of the series differs between compounds; nearly all actives have a fitted effect of over 45% in size. The procedure, abridged:
as §1

The nature of test [9]: A CellTox Green Cytotoxicity Assay to monitor cytotoxicity in HEK293 cells - 32 hour (AID 1224881). Note: nearly all actives have a fitted effect of over 40% in size. Note: potency is the fitted concentration of half-maximal effect. The procedure, abridged: as §2
Test [10] is described as follows: A CellTox Green Cytotoxicity Assay to monitor cytotoxicity in HepG2 cells - 0 hour (AID 1224882). Note: nearly all actives have a fitted effect of over 35% in size. In short, it runs like this:
as §3

Test [11] is described as follows: A CellTox Green Cytotoxicity Assay to monitor cytotoxicity in HepG2 cells - 32 hour (AID 1224883). Note: nearly all actives have a fitted effect of over 50% in size. Note: potency is the fitted concentration of half-maximal effect. In short, it runs like this: as §3
Test [12] is described as follows: A CellTox Green Cytotoxicity Assay to monitor cytotoxicity in HEK293 cells - 8 hour (AID 1224884). Note: nearly all actives have a fitted effect of over 35% in size. Note: potency is the fitted concentration of half-maximal effect. In short, it runs like this: as §2
The nature of test [13]: qHTS RealTime-Glo MT Cell Viability Assay in HepG2 cells - 16 hour (AID 1224885). Note: nearly all actives have a fitted effect of over 50% in size. Note: potency is the fitted concentration of half-maximal effect. In short, it runs like this: as §4
A short description of test [14]: qHTS RealTime-Glo MT Cell Viability Assay in HEK293 cells - 24 hour (AID 1224886). For activity change, negative = cytotoxicity: top concentration of the series differs between compounds. Note: nearly all actives have a fitted effect of over 50% in size. Note: potency is the fitted concentration of half-maximal effect. The procedure, abridged:
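Tox21 10K qHTS, HEK293, 600 cells/well, RealTime-Glo reagent co-dispensed with cells; 5 h preincubation, compound by pintool, 37 C, luminescence at 0–40 h.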

Test [15] is described as follows: qHTS RealTime-Glo MT Cell Viability Assay in HEK293 cells - 8 hour (AID 1224887). For activity change, negative = cytotoxicity: top concentration of the series differs between compounds. Note: nearly all actives have a fitted effect of over 50% in size. Note: potency is the fitted concentration of half-maximal effect. The procedure, abridged:
as §1

Test [16] in a line: A CellTox Green Cytotoxicity Assay to monitor cytotoxicity in HEK293 cells - 16 hour (AID 1224888). Note: nearly all actives have a fitted effect of over 35% in size. Note: potency is the fitted concentration of half-maximal effect. In short, it runs like this:
as §2

Test [17] in a line: qHTS RealTime-Glo MT Cell Viability Assay in HepG2 cells - 0 hour (AID 1224889). Note: nearly all actives have a fitted effect of over 50% in size. In short, it runs like this:
as §4

Test [18] is described as follows: A CellTox Green Cytotoxicity Assay to monitor cytotoxicity in HepG2 cells - 8 hour (AID 1224890). Note: nearly all actives have a fitted effect of over 45% in size. In short, it runs like this: as §3
Test [19] is described as follows: qHTS assay to identify small molecule antagonists of the estrogen receptor alpha (ER-alpha) signaling pathway using the BG1 cell line in the presence of 0.1 nM 17-beta-estradiol - cell viability counter screen (AID 1259241). Note: nearly all actives have a fitted effect of over 40% in size. The procedure, abridged: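 Estradiol-stimulated (0.1 nM) VM7Luc4E2 cells exposed to compounds 22 hr; viability measured by fluorescence of cleaved CellTiter-Fluor substrate after 30 min.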

The nature of test [20]: qHTS assay to identify small molecule antagonists of the androgen receptor (AR) signaling pathway using the MDA cell line in the presence of 0.5 nM R1881 - cell viability counter screen (AID 1259242). Note: nearly all actives have a fitted effect of over 45% in size. The procedure, abridged:
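MDA-kb2 cells (MMTV-luciferase, AR/GR responsive) were treated with compounds plus 0.5 nM R1881 (final) for 16 hr at 37C, 0% CO2. Viability was then read in the same wells as live-cell protease fluorescence (CellTiter-Fluor, 30 min).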

Where “and” joins values, the source holds several entries; their conditions need not be identical. Identical values can stand only once. Records with an inconclusive call do not appear. The source holds several records for some structures; these can differ, active in one and inactive in another. Calls of active or inactive are those of the source. Calls come from the whole dose curve; as a rule, active = well fitted curve in the direction sought with a large enough effect in the repeat runs; inconclusive = weak or mixed curves; inactive = no such curve, though single readings can be large; an effect the other way counts as inactive or inconclusive.
% is set by controls: 0 for no effect and ±100 for the full control effect.

For `CCCCOCCOC(=O)c1ccccc1C(=O)OCCOCCCC`, the Potency entry in [1], in test [3], in test [4], in test [5], in test [6] and in [7] was “inactive” each time. The Potency result in test [8], in [9], in [10], in test [11], in [12] and in test [13] was “inactive” in each case. In addition, the Potency entry in test [14], in [15], in [16] and in test [17] was “inactive” in each case. In [2], the max response is -18.4% (inactive).
As for `NC(Cc1ccc(Cl)cc1)C(=O)O` (configuration not stated), the viability change, negative = cytotoxic in [1] is -7.98% [at 0.29 µM] (inactive); in test [20] it was 4.52% [at 0.349 µM] (inactive). Also, the max response in test [2] was 10.5% (inactive). Further, the activity change in test [3] is -5.17% [at 0.29 µM, stronger effect = higher value] (inactive); in test [16], -4.15% [at 0.29 µM, stronger effect = higher value] (inactive). Also, the cytotoxicity increase in [4] was -4.84% [at 0.29 µM] (inactive); in test [7], -9.84% [at 0.29 µM] (inactive); in [9], -6.93% [at 0.29 µM] (inactive); in test [11] it was -4.66% [at 0.29 µM] (inactive); in [12], 5.18% [at 0.29 µM] (inactive); in [18], -8.44% [at 0.29 µM] (inactive). Further, the activity change, negative = cytotoxic is 0.542% [at 0.29 µM] (inactive) in test [5] and -3.04% [at 0.29 µM] (inactive) in test [13]. Also, the cytotoxicity in [6] was -5.86% [at 0.29 µM] (inactive); in test [10], -3.58% [at 0.29 µM] (inactive). In addition, the activity change, negative = cytotoxicity in [8] is 12.3% [at 0.29 µM] (inactive); in test [14] it was 9.19% [at 0.29 µM] (inactive); in test [15] it was 10.3% [at 0.29 µM] (inactive); in [17] it was -2.96% [at 0.29 µM] (inactive); in [19] it was 0.121% [at 0.349 µM] (inactive).
As to `COc1cc(C(=S)N2CCOCC2)ccc1O`, the Potency result in test [1], in [3], in test [4], in test [5], in test [6] and in test [7] was “inactive” throughout. Besides, the Potency entry in test [8], in test [9], in [10], in test [11], in [12] and in [13] was “inactive” each time. Further, the Potency entry in test [14], in test [15], in test [16], in test [17], in test [18] and in [19] was “inactive” each time. Moreover, the Potency result in [20] was “inactive”. In addition, the max response in [2] is 0.473% (inactive).
With `CC(=O)N[C@@H](CS)C(=O)O`, the Potency entry in test [1], in test [3], in test [4], in [5], in test [6] and in test [7] was “inactive” throughout. In addition, the Potency result in test [8], in [9], in test [10], in test [11], in test [12] and in [13] was “inactive” throughout. Also, the Potency entry in test [14], in test [15], in test [16], in test [17], in [18] and in [19] was “inactive” in each case. In addition, the Potency result in [20] is “inactive”. Also, the max response in [2] was 3.06% (inactive) and 6.4% (inactive).
For `c1ccc2c(c1)-c1cccc3c1c-2cc1ccccc13`, the Potency result in test [1], in [3], in [4], in test [5], in test [6] and in [8] was “inactive” in each case. For the same molecule, the Potency result in test [9], in test [10], in test [11], in test [12], in test [13] and in test [14] was “inactive” each time. The Potency entry in [15], in test [16], in test [17], in [18], in test [19] and in test [20] was “inactive” each time. Moreover, the max response in test [2] was 1.04% (inactive). Further, the Potency in test [7] is 1.91 µM (active) and inactive.
Take `CC(C)C(=O)c1c(C(C)C)nn2ccccc12`: the Potency entry in test [1], in [3], in test [4], in test [5], in test [6] and in test [7] was “inactive” in each case. In addition, the Potency result in [8], in test [9], in [10], in test [11], in test [12] and in test [13] was “inactive” throughout. The Potency result in [14], in [15], in [16], in test [17], in test [18] and in test [19] was “inactive” throughout. In addition, in [20], the Potency result was “inactive”. Besides, the max response in test [2] was -0.81% (inactive).
Consider `OCC(CO)N[C@H]1C[C@](O)(CO)[C@@H](O)[C@H](O)[C@H]1O`, for which the Potency result in test [1], in test [3], in test [4], in test [5], in [6] and in test [7] was “inactive” throughout. Besides, the Potency entry in test [8], in [9], in [10], in [11], in test [12] and in test [13] was “inactive” throughout. For the same molecule, the Potency entry in test [14], in test [15], in test [17] and in [20] was “inactive” in each case. The max response in [2] was 11.4% (inactive).
Consider `CC(N)=O`, for which the Potency result in test [1], in [3], in test [4], in test [5], in test [6] and in test [7] was “inactive” throughout. The Potency result in test [8], in test [9], in test [10], in test [11], in test [12] and in test [13] was “inactive” in each case. For the same molecule, the Potency result in test [14], in test [15], in test [16], in test [17] and in [20] was “inactive” each time. In addition, the max response in [2] was 14.5% (inactive).
Turning to `Cc1cccc(O)c1C`, the Potency result in test [1], in test [3], in test [4], in [5], in [6] and in test [7] was “inactive” each time. Moreover, the Potency result in test [8], in test [9], in test [10], in [11], in [13] and in [14] was “inactive” throughout. For the same molecule, the Potency entry in test [15], in [17], in [18], in [19] and in test [20] was “inactive” in each case. Also, in test [2], the max response was -0.0816% (inactive) and -5.42% (inactive). Further, the Potency entry in test [12] is “inactive and 22.5 µM (active)”.
With `CC(C)(C)NC(=O)[C@@H]1CN(Cc2cccnc2)CCN1C[C@@H](O)C[C@@H](Cc1ccccc1)C(=O)N[C@H]1c2ccccc2C[C@H]1O`, the Potency result in test [1], in [3], in test [4], in test [5], in test [6] and in test [7] was “inactive” throughout. Besides, the Potency entry in test [8], in [9], in test [10], in [11], in test [12] and in test [13] was “inactive” throughout. In addition, the Potency result in [14], in test [15], in test [16], in [17], in test [19] and in [20] was “inactive” throughout. Besides, the max response in [2] was 0.0575% (inactive) and 0.362% (inactive).
Regarding `CCCCCCCCCCCCc1ccccc1O`, the Potency entry in test [1] is “inactive and 34.7 µM (active)”; in [2] it was 48.3 µM (active) and 49 µM (active); in test [3], 43.1 µM (active) and 38.9 µM (active); in test [4], “inactive and 21.9 µM (active)”; in test [5], “inactive and 43.6 µM (active)”; in [6], 17.4 µM (active). The Potency in [7] was 48.3 µM (active) and 21.9 µM (active); in [9], 43.1 µM (active) and 38.9 µM (active); in test [11], 19.5 µM (active); in test [13], “inactive and 34.7 µM (active)”; in test [14] it was 43.1 µM (active) and 49 µM (active); in test [15] it was 43.1 µM (active) and 38.9 µM (active). In addition, the Potency in [16] was 43.1 µM (active) and 38.9 µM (active). In addition, the Potency result in [8], in test [10], in test [17] and in test [19] was “inactive” throughout.
